Active and inactive are the calls of the source.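 How the source made its calls, unless noted: active means normalized viability below 100% at a tested concentration; inactive means the rest.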
What was measured:
[1] = ovarian cancer cell viability with rucaparib, profiling panel, oncology-focused library, rucaparib conditional (AID 1508598); conditions: patient-derived ovarian cancer cells, CellTiter-Glo viability, 144 h, stronger effect = lower value
[2] = sensitizers of A549 cells to miR-34 induction, primary screen, imaging, A549 dox-inducible miR-34, nuclei and caspase counts (AID 1347080;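 active means compounds whose cell count with miR-34 switched on is under 0.7 times the count with it off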); conditions: A549 miR-34 inducible, Hoechst nuclei count, 48 h
[3] = survival rescue of mitochondrial mutant cells in low glucose, primary screen, MELAS cybrids, Rieske KO mouse fibroblasts, CellTiter-Glo (AID 1508586;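 active means mean z-score across replicates of 1.96 or higher in either the MELAS or the Rieske mutant cell line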;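 further: z relative to plate mean and SD of compound and empty wells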)
[4] = at 1.25 µM, OCI-C5x cells, with rucaparib 10 µM, 100% = cells with rucaparib alone
[5] = at 1.25 µM, OCI-C5x cells, without rucaparib
[6] = at 1.25 µM, OCI-P5x cells, with rucaparib 20 µM, 100% = cells with rucaparib alone
[7] = at 1.25 µM, OCI-P5x cells, without rucaparib
[8] = at 5 µM, OCI-C5x cells, with rucaparib 10 µM, 100% = cells with rucaparib alone
[9] = at 5 µM, OCI-C5x cells, without rucaparib
[10] = at 5 µM, OCI-P5x cells, with rucaparib 20 µM, 100% = cells with rucaparib alone
[11] = at 5 µM, OCI-P5x cells, without rucaparib
[12] = stronger effect = lower value, cell number ratio, induced over uninduced
[13] = measured here: relative caspase fold change +Dox/-Dox
[14] = measured here: total cells with miR-34 induction, stronger effect = lower value
[15] = measured here: total cells without miR-34 induction
[16] = MELAS cybrid survival, CellTiter-Glo 48 h, stronger effect = higher value
[17] = Rieske KO mouse fibroblast survival, CellTiter-Glo 72 h
[18] = at 0.000305 µM, OCI-C5x cells, with rucaparib 10 µM, 100% = cells with rucaparib alone
[19] = at 0.000305 µM, OCI-C5x cells, without rucaparib
[20] = at 0.000305 µM, OCI-P5x cells, with rucaparib 20 µM, 100% = cells with rucaparib alone
[21] = at 0.000305 µM, OCI-P5x cells, without rucaparib
[22] = at 0.00122 µM, OCI-C5x cells, with rucaparib 10 µM, 100% = cells with rucaparib alone
[23] = at 0.00122 µM, OCI-C5x cells, without rucaparib
[24] = at 0.00122 µM, OCI-P5x cells, with rucaparib 20 µM, 100% = cells with rucaparib alone
[25] = at 0.00122 µM, OCI-P5x cells, without rucaparib
[26] = at 0.00488 µM, OCI-C5x cells, with rucaparib 10 µM, 100% = cells with rucaparib alone
[27] = at 0.00488 µM, OCI-C5x cells, without rucaparib
[28] = at 0.00488 µM, OCI-P5x cells, with rucaparib 20 µM, 100% = cells with rucaparib alone
[29] = at 0.00488 µM, OCI-P5x cells, without rucaparib
[30] = at 0.0195 µM, OCI-C5x cells, with rucaparib 10 µM, 100% = cells with rucaparib alone
[31] = at 0.0195 µM, OCI-C5x cells, without rucaparib
[32] = at 0.0195 µM, OCI-P5x cells, with rucaparib 20 µM, 100% = cells with rucaparib alone
[33] = at 0.0195 µM, OCI-P5x cells, without rucaparib
[34] = at 0.0781 µM, OCI-C5x cells, with rucaparib 10 µM, 100% = cells with rucaparib alone
[35] = at 0.0781 µM, OCI-C5x cells, without rucaparib
[36] = at 0.0781 µM, OCI-P5x cells, with rucaparib 20 µM, 100% = cells with rucaparib alone
[37] = at 0.0781 µM, OCI-P5x cells, without rucaparib
[38] = at 0.313 µM, OCI-C5x cells, with rucaparib 10 µM, 100% = cells with rucaparib alone
[39] = at 0.313 µM, OCI-C5x cells, without rucaparib
[40] = at 0.313 µM, OCI-P5x cells, with rucaparib 20 µM, 100% = cells with rucaparib alone
[41] = at 0.313 µM, OCI-P5x cells, without rucaparib

SMILES: C[C@]12C=CC(=O)C=C1CC[C@@H]1[C@H]2C(=O)C[C@@]2(C)[C@H]1CC[C@@]2(O)C(=O)CO
- viability [1, 4]: 111% (inactive)
- viability [1, 5]: 97.7% (active)
- viability [1, 6]: 85.8% (active)
- viability [1, 7]: 76.5% (active)
- viability [1, 8]: 115% (inactive)
- viability [1, 9]: 98.1% (active)
- viability [1, 10]: 75.2% (active)
- viability [1, 11]: 77.4% (active)

SMILES: CC(C)(C)C(=O)Nc1ccc2c(c1)C(=O)C(=O)c1ccccc1-2
- fold change [2, 12]: 1.31 (inactive)
- fold change [2, 13]: 0.69
- cell count [2, 14]: 833
- cell count [2, 15]: 636
- z-score [3, 16]: 0.258 (inactive)
- z-score [3, 17]: -7.92
- viability [1, 18]: 109% (inactive)
- viability [1, 19]: 109% (inactive)
- viability [1, 20]: 95.2% (active)
- viability [1, 21]: 90.7% (active)
- viability [1, 22]: 127% (inactive)
- viability [1, 23]: 103% (inactive)
- viability [1, 24]: 99.1% (active)
- viability [1, 25]: 91.1% (active)
- viability [1, 26]: 116% (inactive)
- viability [1, 27]: 114% (inactive)
- viability [1, 28]: 78.7% (active)
- viability [1, 29]: 63.1% (active)
- viability [1, 30]: 119% (inactive)
- viability [1, 31]: 112% (inactive)
- viability [1, 32]: 79% (active)
- viability [1, 33]: 64.3% (active)
- viability [1, 34]: 118% (inactive)
- viability [1, 35]: 113% (inactive)
- viability [1, 36]: 63.5% (active)
- viability [1, 37]: 45.6% (active)
- viability [1, 38]: 81.1% (active)
- viability [1, 39]: 112% (inactive)
- viability [1, 40]: 29.6% (active)
- viability [1, 41]: 18.8% (active)
- viability [1, 4]: 114% (inactive)
- viability [1, 5]: 113% (inactive)
- viability [1, 6]: 103% (inactive)
- viability [1, 7]: 104% (inactive)
- viability [1, 8]: 70.9% (active)
- viability [1, 9]: 107% (inactive)
- viability [1, 10]: 2.26% (active)
- viability [1, 11]: 7.62% (active)

SMILES: Cc1cc(C)c(S(=O)(=O)n2cc(C)cc2C)c(C)c1
- fold change [2, 12]: 0.922 (inactive)
- fold change [2, 13]: 0.448
- cell count [2, 14]: 7540
- cell count [2, 15]: 8180
- z-score [3, 16]: -0.318 (inactive)
- z-score [3, 17]: 0.313
- viability [1, 18]: 109% (inactive)
- viability [1, 19]: 106% (inactive)
- viability [1, 20]: 102% (inactive)
- viability [1, 21]: 104% (inactive)
- viability [1, 22]: 121% (inactive)
- viability [1, 23]: 104% (inactive)
- viability [1, 24]: 97.6% (active)
- viability [1, 25]: 96% (active)
- viability [1, 26]: 116% (inactive)
- viability [1, 27]: 101% (inactive)
- viability [1, 28]: 106% (inactive)
- viability [1, 29]: 101% (inactive)
- viability [1, 30]: 112% (inactive)
- viability [1, 31]: 94% (active)
- viability [1, 32]: 105% (inactive)
- viability [1, 33]: 97.2% (active)
- viability [1, 34]: 128% (inactive)
- viability [1, 35]: 102% (inactive)
- viability [1, 36]: 99.3% (active)
- viability [1, 37]: 97.7% (active)
- viability [1, 38]: 122% (inactive)
- viability [1, 39]: 109% (inactive)
- viability [1, 40]: 101% (inactive)
- viability [1, 41]: 98.8% (active)
- viability [1, 4]: 113% (inactive)
- viability [1, 5]: 94.4% (active)
- viability [1, 6]: 106% (inactive)
- viability [1, 7]: 102% (inactive)
- viability [1, 8]: 122% (inactive)
- viability [1, 9]: 110% (inactive)
- viability [1, 10]: 101% (inactive)
- viability [1, 11]: 102% (inactive)

SMILES: COc1ccccc1-c1cc(Nc2cccc(CS(N)(=O)=O)c2)ncn1
- fold change [2, 12]: 0.955 (inactive)
- fold change [2, 13]: 0.462
- cell count [2, 14]: 3900
- cell count [2, 15]: 4080
- z-score [3, 16]: -0.3 (inactive)
- z-score [3, 17]: -1.46
- viability [1, 18]: 125% (inactive)
- viability [1, 19]: 105% (inactive)
- viability [1, 20]: 92.8% (active)
- viability [1, 21]: 91.1% (active)
- viability [1, 22]: 122% (inactive)
- viability [1, 23]: 98.9% (active)
- viability [1, 24]: 96.8% (active)
- viability [1, 25]: 90.1% (active)
- viability [1, 26]: 127% (inactive)
- viability [1, 27]: 107% (inactive)
- viability [1, 28]: 103% (inactive)
- viability [1, 29]: 95.2% (active)
- viability [1, 30]: 126% (inactive)
- viability [1, 31]: 117% (inactive)
- viability [1, 32]: 103% (inactive)
- viability [1, 33]: 97.6% (active)
- viability [1, 34]: 126% (inactive)
- viability [1, 35]: 115% (inactive)
- viability [1, 36]: 100% (inactive)
- viability [1, 37]: 102% (inactive)
- viability [1, 38]: 111% (inactive)
- viability [1, 39]: 102% (inactive)
- viability [1, 40]: 93.6% (active)
- viability [1, 41]: 99.6% (active)
- viability [1, 4]: 125% (inactive)
- viability [1, 5]: 110% (inactive)
- viability [1, 6]: 91.1% (active)
- viability [1, 7]: 94.8% (active)
- viability [1, 8]: 105% (inactive)
- viability [1, 9]: 99.7% (active)
- viability [1, 10]: 64.2% (active)
- viability [1, 11]: 74.8% (active)

SMILES: CN(CC(=O)N(Cc1ccc(C2CCCCC2)cc1)c1ccc(C(=O)O)cc1)S(=O)(=O)c1c(F)c(F)c(F)c(F)c1F
- fold change [2, 12]: 0.95 (inactive)
- fold change [2, 13]: 0.314
- cell count [2, 14]: 3920
- cell count [2, 15]: 4130
- z-score [3, 16]: 1.94 (inactive)
- z-score [3, 17]: 0.483
- viability [1, 18]: 114% (inactive)
- viability [1, 19]: 111% (inactive)
- viability [1, 20]: 97.3% (active)
- viability [1, 21]: 102% (inactive)
- viability [1, 22]: 115% (inactive)
- viability [1, 23]: 111% (inactive)
- viability [1, 24]: 96% (active)
- viability [1, 25]: 102% (inactive)
- viability [1, 26]: 119% (inactive)
- viability [1, 27]: 111% (inactive)
- viability [1, 28]: 92.6% (active)
- viability [1, 29]: 97.4% (active)
- viability [1, 30]: 118% (inactive)
- viability [1, 31]: 112% (inactive)
- viability [1, 32]: 97.6% (active)
- viability [1, 33]: 95.6% (active)
- viability [1, 34]: 126% (inactive)
- viability [1, 35]: 116% (inactive)
- viability [1, 36]: 93.1% (active)
- viability [1, 37]: 94.2% (active)
- viability [1, 38]: 115% (inactive)
- viability [1, 39]: 111% (inactive)
- viability [1, 40]: 94.9% (active)
- viability [1, 41]: 95.1% (active)
- viability [1, 4]: 114% (inactive)
- viability [1, 5]: 107% (inactive)
- viability [1, 6]: 8.63% (active)
- viability [1, 7]: 75.3% (active)
- viability [1, 8]: 3.43% (active)
- viability [1, 9]: 2.98% (active)
- viability [1, 10]: 0.394% (active)
- viability [1, 11]: 0.691% (active)

— PubChem BioAssay
